CCHFV vOTU inh: blocks the CCHF virus ovarian tumor domain protease; CCHFV vOTU protease, Pep-AMC fluorescence; inhibition, % at 11.5 µM; 370,000 tested, 0.55% active; note: 0% = vehicle wells with enzyme and 100% = no enzyme wells
GDH-TPI inh: GDH-TPI coupled enzyme inhibition counter-screen | GDH-TPI coupled enzyme counterscreen, NADH absorbance | inhibition, % at 4.8 µM | 360,000 tested, 1.2% active;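 note: 0% = DMSO wells and 100% = wells lacking the enzyme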
Mtb bLac sens: beta-lactam sensitization of Mtb H37Rv | 330,000 tested, 0.27% active | inhibition, % at 25 µM | M. tuberculosis H37Rv growth with meropenem, percent inhibition | AID 434955; call rule not given here;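 note: growth measured after seven days incubation then overnight dye step; 0% = bacteria only wells and 100% = bacteria with antibiotic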
MazF activator: activators of E. coli MazEF toxin-antitoxin RNase. P0AE70. FAM/BHQ RNA-DNA oligo cleavage fluorescence, 5 h. activation, % at 20 µM. 350,000 tested, 0.32% active; in the data active = activation above about 50%
Target sequence (P0AE70 whole entry, looked up): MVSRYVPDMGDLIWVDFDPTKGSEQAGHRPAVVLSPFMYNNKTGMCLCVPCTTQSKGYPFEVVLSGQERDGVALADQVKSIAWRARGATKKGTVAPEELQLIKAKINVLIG
FBA Mtb inh: inhibits M. tuberculosis FBA enzyme. P9WQA3. AID 588726. purified M. tuberculosis FBA, fluorescence read-out. 360,000 tested, 2.3% active. inhibition, % at 1 µM; in the data active = inhibition above about 27%;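 note: 0% = vehicle and 100% = reference inhibitor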
Target sequence (P9WQA3 whole entry, looked up): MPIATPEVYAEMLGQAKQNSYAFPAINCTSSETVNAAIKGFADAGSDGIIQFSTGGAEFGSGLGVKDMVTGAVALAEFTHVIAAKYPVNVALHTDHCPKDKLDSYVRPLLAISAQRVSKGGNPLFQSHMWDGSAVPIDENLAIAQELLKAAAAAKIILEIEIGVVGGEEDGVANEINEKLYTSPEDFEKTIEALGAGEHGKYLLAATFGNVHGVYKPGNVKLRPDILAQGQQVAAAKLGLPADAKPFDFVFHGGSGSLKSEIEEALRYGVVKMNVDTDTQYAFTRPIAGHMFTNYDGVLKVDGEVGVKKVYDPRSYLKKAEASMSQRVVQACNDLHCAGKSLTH
Active calls of the source: *. Compounds with a hit are over-represented: about 4% of the library has one in this group of screens. Cut-off read from the data, not from the text of the source, unless noted: active = inhibition above about 30%; inactive = the rest.

Screening CNC(=S)N1N=C(c2ccccc2)CC1c1ccccc1Cl (centres undefined) returned CCHFV vOTU inh 4, GDH-TPI inh 6, Mtb bLac sens 3, MazF activator 6 and FBA Mtb inh 2.
`CCCCN=C(N)NC(=O)c1ccccc1` gave CCHFV vOTU inh -2.
Screening CCOC(=O)NN1C(=O)c2ccccc2NC1c1ccc(N(C)C)cc1 (centres undefined) returned CCHFV vOTU inh -9, GDH-TPI inh 17, Mtb bLac sens 4, MazF activator 5 and FBA Mtb inh 10.
COc1ccc(/C=C/S(=O)(=O)NC2CCCC2)c(CNC(=O)OC(C)(C)C)c1 was read as CCHFV vOTU inh 8.
`Cn1c(=O)c2c(nc(-c3ccc(N(CCCl)CCCl)cc3)n2C)n(C)c1=O` gave CCHFV vOTU inh -232, GDH-TPI inh 39*, MazF activator 3 and FBA Mtb inh active.
Screening COc1ccc(S(=O)(=O)N(CC(=O)O)c2ccccn2)cc1 returned CCHFV vOTU inh -2, GDH-TPI inh 5, Mtb bLac sens -12, MazF activator 10 and FBA Mtb inh 22.
CCN1/C(=C/c2ccc3cc(C)ccc3[n+]2CC)Sc2cc(C)c(C)cc21 was read as CCHFV vOTU inh 17, GDH-TPI inh -3, MazF activator 71* and FBA Mtb inh -4.
Screening COc1ccc(-c2c(-c3cc(OC)cc(OC)c3)n(C)c3ccc(-c4ccc5[nH]ccc5c4)cc23)cc1 returned CCHFV vOTU inh -12, GDH-TPI inh 21, Mtb bLac sens 17, MazF activator -10 and FBA Mtb inh 134*.
Cc1[nH]oc(=O)c1N=Nc1ccccc1 was read as CCHFV vOTU inh 4, GDH-TPI inh 23, Mtb bLac sens -7, MazF activator -8 and FBA Mtb inh -5.
For CCOC(=O)C1=NOC(C(=O)NCc2ccccc2)(C(=O)c2ccc(OC)cc2)C1 (centres undefined) the results were CCHFV vOTU inh -4.
CN1/C(=C\C=N\NC(=O)c2ccc(O)cc2)C(C)(C)c2ccccc21 was read as CCHFV vOTU inh 10, GDH-TPI inh 40*, Mtb bLac sens 1, MazF activator 15 and FBA Mtb inh -4.
Screening CN(C)c1ccc(C(=O)Nc2nnc(-c3ccc(Cl)cc3)o2)cc1 returned CCHFV vOTU inh 6, GDH-TPI inh 35*, Mtb bLac sens 92, MazF activator 5 and FBA Mtb inh 5.
`COC(=O)[C@]12C[C@H](CC(=O)N3CCOCC3)C(=O)N(CCC3=CCCCC3)C1=C[C@H](C1CCCC1)O[C@@H]2C` gave CCHFV vOTU inh 5.
`C=CCc1cc(/C=N/n2cnnc2)cc(OCC)c1O` gave CCHFV vOTU inh 5, GDH-TPI inh 13, Mtb bLac sens 4, MazF activator 1 and FBA Mtb inh -1.
COc1ccc(-c2cnnn2-c2ccc(NC(=O)/C=C/c3ccc(OC)c(OC)c3)cc2)cc1 was read as CCHFV vOTU inh -15, GDH-TPI inh 8, Mtb bLac sens 19, MazF activator -6 and FBA Mtb inh 2.
Screening COc1ccc(/C=C2\SC(=S)N(CCC(=O)N3CCCCC3)C2=O)cc1 returned CCHFV vOTU inh -4, GDH-TPI inh 1, Mtb bLac sens 6, MazF activator -11 and FBA Mtb inh 0.
Oc1ccccc1C1=Nc2ncnn2C(c2ccccc2)C1 (centres undefined) was read as CCHFV vOTU inh -1, GDH-TPI inh 35*, Mtb bLac sens 58, MazF activator 0 and FBA Mtb inh 3.
`CCOc1ccc(/C=N/N2C(=O)C(CC(=O)Nc3ccc(F)cc3F)SC2=NC)cc1OC` (centres undefined) gave CCHFV vOTU inh -1, GDH-TPI inh 23, Mtb bLac sens -7, MazF activator 16 and FBA Mtb inh -1.
For O=C(NN=Cc1ccccc1OC(F)F)c1ccc(NS(=O)(=O)c2cccs2)cc1 the results were CCHFV vOTU inh 11, GDH-TPI inh 32*, Mtb bLac sens 10, MazF activator 2 and FBA Mtb inh -4.
Screening COc1ccc2cc(C(=O)C3CCCN(C(=O)c4ccnn4C)C3)ccc2c1 (centres undefined) returned CCHFV vOTU inh -124, GDH-TPI inh 9, Mtb bLac sens 2, MazF activator 6 and FBA Mtb inh 155*.
`CN(Cc1ccccc1Cl)C(=O)CN1C(=O)C2(OCCCO2)c2ccccc21` gave CCHFV vOTU inh -1.
O=C(/C=C\Nc1ccc(S(=O)(=O)Nc2ncccn2)cc1)c1cccc2ccccc12 was read as CCHFV vOTU inh 14, GDH-TPI inh 55*, Mtb bLac sens -1, MazF activator 0 and FBA Mtb inh 4.
For O=C(COC(=O)c1ccccc1C(=O)c1ccccc1)NCCc1ccccc1 the results were CCHFV vOTU inh 2, GDH-TPI inh 10, Mtb bLac sens -2, MazF activator -1 and FBA Mtb inh 2.
`Cc1noc(NS(=O)(=O)c2ccc(NC(=O)c3cc(F)c(F)c(F)c3F)cc2)c1C` gave CCHFV vOTU inh 8, GDH-TPI inh 2, MazF activator 5 and FBA Mtb inh 4.
O=C(NC(CC1=CCCCC1)c1ccc2ccccc2c1)C(F)(F)F (centres undefined) was read as CCHFV vOTU inh 0.
For O=C(O)c1ccc(N(c2ccccc2)c2ccccc2)cc1 the results were CCHFV vOTU inh 22, GDH-TPI inh 15, Mtb bLac sens 13, MazF activator -1 and FBA Mtb inh active.
For Clc1ccc(-c2nnc(SCc3nc4ccccc4[nH]3)o2)c(Cl)c1 the results were CCHFV vOTU inh 12, GDH-TPI inh 4, Mtb bLac sens -4, MazF activator 70* and FBA Mtb inh 2.
For Cc1cc(-c2csc3nc[nH]c(=S)c23)cc(C)c1C the results were CCHFV vOTU inh 12, GDH-TPI inh 40*, Mtb bLac sens 82, MazF activator 0 and FBA Mtb inh 3.
For COc1ccc(CCn2c(=N)c(C(=O)N3CCN(C)CC3)cc3c(=O)n4ccccc4nc32)cc1 the results were CCHFV vOTU inh -1, GDH-TPI inh 15, Mtb bLac sens -3, MazF activator 7 and FBA Mtb inh 10.
Screening Cc1cccc(/N=C/c2c(O)[nH]c3ccccc23)n1 returned CCHFV vOTU inh -4, GDH-TPI inh 45*, Mtb bLac sens 4, MazF activator 3 and FBA Mtb inh 0.
C/C(=N\NC(=O)c1cccc(S(=O)(=O)N2CCCC2)c1)c1cccs1 was read as CCHFV vOTU inh 7, GDH-TPI inh 8, Mtb bLac sens -3, MazF activator 7 and FBA Mtb inh -3.
For Cc1ccc2cc3c(N)c(C(=O)Nc4c(C)[nH]c(=O)[nH]c4=O)sc3nc2c1 the results were CCHFV vOTU inh -1, GDH-TPI inh 19, Mtb bLac sens 7, MazF activator 205* and FBA Mtb inh 6.
For N#C/C(=N\Nc1ccccc1)C(N)=S the results were CCHFV vOTU inh -5, GDH-TPI inh 31*, Mtb bLac sens 34, MazF activator 8 and FBA Mtb inh -7.
Screening CCOC(=O)/C(=N\Nc1ccccc1)P(=O)(c1ccccc1)c1ccccc1 returned CCHFV vOTU inh 4, GDH-TPI inh 51*, Mtb bLac sens 0, MazF activator 7 and FBA Mtb inh 2.
CCC(N=c1cc(-c2ccc(OC)cc2)oc2ccc(C)cc12)C(=O)O (centres undefined) was read as CCHFV vOTU inh -268, GDH-TPI inh 31*, Mtb bLac sens 8, MazF activator 1 and FBA Mtb inh active.
Screening CCN(CC)CCCN1C(=O)C2=C(C1=O)C1N(C)c3ccccc3[C@@]13C[C@@H](CO)N(C(=O)CCC(=O)OC)C3=N2 (some centres undefined) returned CCHFV vOTU inh 4.

High-throughput results (PubChem BioAssay)
